# Sampled rows, rich in hits. Any-hit rate of the full collection: about 4.2%.
# Mtb FBA inh = Mtb fructose-bisphosphate aldolase inhibition. inhibition, % at 1 µM. AID 588726. hit rate 2.3% among 360,000. purified M. tuberculosis FBA, fluorescence read-out. P9WQA3; in the data active means inhibition above about 27%;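 further: 0% = vehicle and 100% = reference inhibitor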
# RecA splice inh = inhibitors of M. tuberculosis RecA intein splicing; cell-free RecA intein splicing, fluorescence; P9WHJ3; inhibition, % (no concentration beside the values); hit rate 0.75% among 290,000; AID 2221; in the data active means inhibition above about 30%;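 further: 0% = vehicle wells and 100% = reference inhibitor control wells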
# Target sequence (P9WHJ3 whole entry, looked up, canonical isoform): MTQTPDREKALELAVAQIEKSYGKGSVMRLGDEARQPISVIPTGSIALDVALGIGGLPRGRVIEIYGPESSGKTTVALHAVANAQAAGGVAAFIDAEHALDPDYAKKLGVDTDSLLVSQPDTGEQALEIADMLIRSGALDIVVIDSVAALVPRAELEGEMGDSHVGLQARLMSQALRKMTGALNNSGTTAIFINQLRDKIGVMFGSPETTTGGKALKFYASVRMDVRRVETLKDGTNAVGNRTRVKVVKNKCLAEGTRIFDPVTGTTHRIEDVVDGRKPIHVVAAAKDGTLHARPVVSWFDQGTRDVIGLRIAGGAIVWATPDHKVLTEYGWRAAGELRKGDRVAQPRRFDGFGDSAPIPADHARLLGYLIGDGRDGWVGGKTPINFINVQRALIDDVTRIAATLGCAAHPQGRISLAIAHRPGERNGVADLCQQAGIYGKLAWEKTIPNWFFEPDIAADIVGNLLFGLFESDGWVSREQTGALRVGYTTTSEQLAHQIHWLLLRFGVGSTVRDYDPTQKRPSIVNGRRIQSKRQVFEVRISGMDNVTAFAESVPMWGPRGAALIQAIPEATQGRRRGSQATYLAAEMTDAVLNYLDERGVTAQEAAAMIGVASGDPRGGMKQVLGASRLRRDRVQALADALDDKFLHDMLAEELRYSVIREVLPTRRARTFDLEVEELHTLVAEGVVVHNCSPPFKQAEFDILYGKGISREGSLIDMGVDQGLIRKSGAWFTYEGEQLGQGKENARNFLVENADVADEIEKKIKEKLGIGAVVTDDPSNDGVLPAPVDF
# CCHFV vOTU inh = CCHFV vOTU protease inhibition. Pep-AMC fluorescence. hit rate 0.55% among 370,000. inhibition, % at 11.5 µM; further: 0% = vehicle wells with enzyme and 100% = no enzyme wells
# GDH-TPI counter-1 = counter-screen for M. tuberculosis FBA inhibitors: GDH-TPI coupled enzymes; GDH-TPI coupled enzyme counterscreen, NADH absorbance; AID 588335; inhibition, % at 4.8 µM; hit rate 1.2% among 360,000;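 further: 0% = DMSO wells and 100% = wells lacking the enzyme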
# Mtb FBA confirm = confirmation of M. tuberculosis fructose-bisphosphate aldolase inhibitors; shares compounds with Mtb FBA inh; purified M. tuberculosis FBA, fluorescence read-out; inhibition, % at 1 µM; hit rate 78% among 5,600; AID 651616; in the data active means inhibition above about 27%;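 further: 0% = vehicle wells and 100% = reference inhibitor wells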
# GDH-TPI counter-2 = counter-screen for M. tuberculosis FBA inhibitors: GDH-TPI coupled enzyme inhibition. shares compounds with Mtb FBA inh. GDH-TPI coupled enzyme counterscreen, fluorescence. inhibition, % at 1 µM. hit rate 81% among 5,600. AID 652141; in the data active means inhibition above about 10%
# GDH-TPI DR = counter-screen for M. tuberculosis FBA inhibitors: GDH-TPI dose response; shares compounds with Mtb FBA inh; GDH-TPI coupled enzyme assay, fluorescence, artifact counterscreen; IC50, µM; hit rate 79% among 170; call rule not given here
# Numbers without * were called inactive; nt = no result given; + = active, no number. Unless noted, no stated cut-off is given here; in the data, active means inhibition above about 30%; inactive means the rest.
SMILES,Mtb FBA inh,RecA splice inh,CCHFV vOTU inh,GDH-TPI counter-1,Mtb FBA confirm,GDH-TPI counter-2,others
COc1ccc(/C=C2\N=C(SC)N(c3ccccc3OC)C2=O)cc1,1.2,-0.5,-4.6,11.4,nt,nt,
ON=C1C2CC=C(c3ccccc3)C1CCC2 (stereo not given),1.5,nt,-9.1,17.9,nt,nt,
O=C(O)c1sc2cc(C(F)(F)F)cnc2c1-c1cccs1,30.4*,-7.0,6.7,8.8,+,+,
N#Cc1ccc(/C=N/NC(=O)c2cc(-c3cccs3)nc3ccccc23)cc1,9.4,1.1,-2.5,15.5,nt,nt,
COc1ccc(-c2nc3nc(N)nn3cc2C)cc1F,27.8*,0.2,-13.4,0.0,82.0*,70.1*,
COc1ccccc1NC(=O)C(C)Sc1nnc2ccccn12 (stereo not given),-0.6,nt,0.5,0.4,nt,nt,
Cc1ccc(Cl)cc1N1CCN(C(=O)C2CCCN(S(=O)(=O)c3cnc[nH]3)C2)CC1 (stereo not given),-0.9,-1.3,0.9,2.4,nt,nt,
O=C(O)CN(c1ccccn1)S(=O)(=O)c1ccccc1,36.5*,-0.4,5.7,-0.4,93.7*,87.4*,
COCCNC(=O)C1CCCN(C(=O)c2nc3ccccc3s2)CC1 (stereo not given),-0.4,nt,-2.7,2.2,nt,nt,
CC[N+]1(C)CCC(=C2c3ccccc3CC(=O)c3sccc32)CC1 (stereo not given),0.9,-5.3,-7.5,0.9,nt,nt,
c1coc(C2Nc3ccccc3-c3nc4ccccc4n32)c1 (stereo not given),101.3*,-0.6,-37.0,-2.0,153.0*,120.1*,
COc1c(OC(C)=O)ccc(/C=C/c2ccc3cccc(OC)c3n2)c1[N+](=O)[O-],-4.3,18.5,13.9,26.5,nt,nt,
Cc1cc(C)n2cc(COc3ccccc3)nc2n1,70.6*,-4.1,-21.5,7.0,83.0*,60.9*,
CN(C)c1ccc(C=NNC(=S)Nc2ccc(F)cc2)cc1,31.6*,nt,-8.6,40.8*,2.5,1.8,
COC(=O)[C@]12C[C@H](CC(=O)NCC3CCCCC3)C(=O)N(Cc3cccc4ccccc34)C1=C[C@H](C(C)C)O[C@@H]2C1CC1,nt,nt,16.3,nt,nt,nt,
CCOC(=O)[C@@H]1CSCCS(=O)(=O)N1C(=O)[C@H](Cc1ccccc1)NC(=O)OC(C)(C)C,nt,nt,-2.3,nt,nt,nt,
CCCCN(C)C(=O)c1cc2cc3cc(OC)ccc3nc2o1,73.7*,-2.1,-43.5,9.3,166.4*,126.6*,
CCN(C)C1CN(Cc2cn(Cc3ccc(C(F)(F)F)cc3)nn2)S(=O)(=O)C1 (stereo not given),nt,nt,23.1,nt,nt,nt,
Oc1ccc(/C=N/n2cc(-c3ccccc3)[nH]c2=S)cc1,42.3*,0.8,8.6,16.7,137.1*,116.6*,
O=C(NCCS(=O)(=O)N1CCC2(CC1)OCCO2)c1ccc(F)cc1,9.1,-3.0,-6.1,5.9,nt,nt,
N#CC1=C(N)Oc2cc3ccccc3cc2C1c1cccnc1 (stereo not given),9.0,2.6,4.8,6.1,nt,nt,
COc1cc(OC)cc(C(=O)Nc2nc3ccc(S(C)(=O)=O)cc3s2)c1,2.0,-4.6,-2.0,29.8,nt,nt,
C/C=C(/C)C(=O)O[C@@H]([C@H](O)c1cc2ccc(=O)oc2cc1OC)C(C)(C)O[C@@H]1O[C@H](CO)[C@@H](O)[C@H](O)[C@H]1O,58.8*,nt,-28.3,12.1,161.1*,146.4*,
CC(C)CCNc1nc2c(cc1C#N)COC(C)(C)C2,64.5*,-6.2,-57.9,3.1,192.3*,159.3*,
COCCNc1nc(SC)nc2sc3c(c12)CCN(C)C3,80.3*,-1.4,-55.8,-4.0,196.2*,176.6*,
SMILES,Mtb FBA inh,RecA splice inh,CCHFV vOTU inh,GDH-TPI counter-1,Mtb FBA confirm,GDH-TPI counter-2,others
NC(=O)COc1ccc(/C=N\NC(=O)CC(=O)NCCc2ccccc2)cc1,3.6,0.8,-0.2,5.2,nt,nt,
Cc1csc2ncc(C(=O)NC(C)c3ccccc3)c(=O)n12 (stereo not given),62.6*,1.2,-47.9,21.9,198.6*,159.4*,
CCN(CC(=O)Nc1c(F)cccc1F)C(=O)c1csc2c1CCCC2,2.4,nt,-14.4,-8.0,nt,nt,
CCN1C(=O)[C@H]2[C@@H](c3ccc(-c4ccccc4)cc3)N3CCCC[C@@]3(C(=O)OC)[C@H]2C1=O,-0.3,-3.5,-6.4,2.2,nt,nt,
C[n+]1c(-c2ccccc2)cc(-c2ccc(Cl)cc2)cc1-c1ccccc1,70.8*,7.5,-13.3,-5.0,78.7*,68.7*,
Cc1oc(C)c(C(=O)Nc2ccc(CC(=O)O)cc2)c1C(=O)Nc1ccc(CC(=O)O)cc1,47.9*,0.2,-2.6,-3.5,13.4,-5.3,GDH-TPI DR=>10
O=S(=O)(c1ccccc1Br)N(Cc1cn(Cc2ccccc2)nn1)C1CC1,nt,nt,13.2,nt,nt,nt,
COc1ccc(/C=C/c2c(-c3ccc(OC)cc3)oc(=O)c3cc(OC)c(OC)cc23)cc1,11.4,nt,11.6,17.6,nt,nt,
COc1ccc(OC)c2c1CCC2=O,30.3*,0.0,-37.9,9.1,70.8*,51.1*,
CCc1nnc(NC(=O)C2CCN(S(=O)(=O)Cc3ccccc3)CC2)s1,34.6*,nt,2.8,0.8,86.0*,68.8*,
CC1=C(C(=O)N2CCOCC2)C(c2ccccc2F)C2=C(CC(C)(C)CC2=O)N1 (stereo not given),54.5*,-8.3,-76.3,0.0,84.0*,73.0*,
COc1cc2cc(C(=O)N(C)C3CCS(=O)(=O)C3)[nH]c2cc1OC (stereo not given),30.8*,4.0,3.4,19.3,6.5,-2.5,
c1ccc(CCNC2=NCCS2)cc1,3.8,-0.1,2.8,-3.0,nt,nt,
COc1ccc(-c2cc(C(=O)N3CCCCC3)c3ccccc3n2)cc1OC,6.8,1.1,6.3,21.2,nt,nt,
c1coc(-c2cnc3ccccc3n2)c1,105.8*,nt,-117.4,15.9,68.8*,46.0*,
S=c1[nH]nc(-c2ccccc2)n1Cc1ccccc1,2.2,-0.2,11.2,15.0,nt,nt,
Cc1ccc(S(=O)(=O)c2c(N)n(/N=C/c3ccco3)c3nc4ccccc4nc23)cc1,15.8,nt,-4.7,23.5,nt,nt,
CC(C)(C)Nc1ncnc2sc(-c3ccccc3)cc12,19.9,-5.4,-6.8,15.6,nt,nt,
CCOc1ccccc1-c1nc2c([nH]1)c(=O)n(C)c(=O)n2C,39.2*,1.2,-6.5,16.8,94.1*,82.1*,
N#Cc1nc(COc2ccccc2)oc1N1CCCCCC1,-2.7,3.4,12.6,1.4,nt,nt,
COc1ccc(C(=O)NCc2ccccc2OC)c(OC)c1,-3.1,1.1,-4.6,-17.2,nt,nt,
Cc1cc(C(=O)COC(=O)c2nccnc2N)c(C)n1C,62.1*,0.1,-38.9,7.9,1.8,5.9,
CCc1ccc(NC(=O)c2cnc3scc(C)n3c2=O)cc1,-1.5,-3.3,3.9,10.3,nt,nt,
COc1ccc(S[C@]2(C(=O)N3CCN(c4ncccn4)CC3)CC(=O)N[C@@H]2c2ccc(OC)cc2)cc1,nt,nt,2.0,nt,nt,nt,
CCCCN(CCCC)c1ccc(C(=O)c2ccccc2C(=O)O)c(O)c1,-2.3,3.9,27.6,30.1,nt,nt,

# Screening results (PubChem)
